Our source for the inhibition values is PubChem BioAssay AID602142 (NMMLSC, 2011).

This is one part of the list. Activity calls are given as the source filed them. No rule for the calls is given here.

Chain of Lethal factor (Bacillus anthracis) (P15917 whole entry, looked up): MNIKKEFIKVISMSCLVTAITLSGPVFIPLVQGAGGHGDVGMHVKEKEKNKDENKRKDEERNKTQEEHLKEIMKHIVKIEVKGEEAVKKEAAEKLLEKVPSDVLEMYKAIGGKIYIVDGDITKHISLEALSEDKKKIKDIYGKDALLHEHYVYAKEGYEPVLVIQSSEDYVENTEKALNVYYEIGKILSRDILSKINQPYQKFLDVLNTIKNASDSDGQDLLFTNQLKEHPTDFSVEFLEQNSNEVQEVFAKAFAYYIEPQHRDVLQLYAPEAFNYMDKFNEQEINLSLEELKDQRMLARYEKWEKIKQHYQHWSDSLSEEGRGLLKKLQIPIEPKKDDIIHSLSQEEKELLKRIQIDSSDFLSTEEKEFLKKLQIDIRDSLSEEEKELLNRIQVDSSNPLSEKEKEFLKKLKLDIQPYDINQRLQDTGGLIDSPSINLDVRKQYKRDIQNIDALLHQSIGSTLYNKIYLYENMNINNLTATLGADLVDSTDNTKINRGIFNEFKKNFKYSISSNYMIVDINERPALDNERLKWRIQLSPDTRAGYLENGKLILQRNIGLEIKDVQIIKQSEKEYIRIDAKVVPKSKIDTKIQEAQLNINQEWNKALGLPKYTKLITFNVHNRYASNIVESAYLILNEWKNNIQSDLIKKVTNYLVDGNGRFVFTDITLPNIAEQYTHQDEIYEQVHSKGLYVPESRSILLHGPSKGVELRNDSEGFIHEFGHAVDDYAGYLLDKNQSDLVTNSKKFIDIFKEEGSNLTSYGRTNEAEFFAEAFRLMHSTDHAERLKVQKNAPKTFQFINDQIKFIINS

The test addresses Lethal factor (Bacillus anthracis) (UniProt P15917). Kind of test: Bacillus anthracis LF protease inhibitors, confirmation, biochemical, multiplex microsphere, cherry pick 1 (AID 602142). As to conditions: multiplex microsphere protease cleavage assay, at 10 µM, active compounds read high.
On to `COc1cc2cc(CN(CCN3CCCC3)C(=O)Nc3ccccc3Cl)c(=O)[nH]c2cc1OC`, for which the inhibition was -0.1% (inactive).

Take `COc1ccc(Br)cc1CNCCc1cccc(Cl)c1`: the inhibition is 3.2% (inactive).

With `CCCSc1nc2sc3c(c2c(=O)n1-c1ccc(OC)cc1)CCN(C)C3`, the inhibition is 4.5% (inactive).

On to `CCOc1ccc(NC(=O)CC(Cc2ccc(Cl)cc2)C(=O)O)cc1` (stereo unspecified), for which the inhibition is 2.3% (inactive).

For the molecule `Cc1ccc(C(=O)COc2cccc(NC(=O)c3ccco3)c2)cc1`, the inhibition was -1.8% (inactive).

As to `COc1ccc(NS(=O)(=O)c2cc(C(=O)Nc3ccccc3C(=O)O)ccc2C)cc1`, the inhibition was -2.7% (inactive).

Regarding `CN(C(=O)c1ccccn1)c1nnc(-c2ccccn2)s1`, the inhibition is -4.3% (inactive).

On to `CC(=O)Nc1ccc(Oc2ccc3c(c2)C(=O)NC3=O)cc1`, for which the inhibition is 0.6% (inactive).

As for `Nc1ccccc1Sc1cc(Cl)nnc1Cl`, the inhibition was -3.5% (inactive).

In the case of `COc1ccccc1CNC(=O)C1Cc2ccccc2C(=O)O1` (stereo unspecified), the inhibition is 1.5% (inactive).

Consider `COCc1cc(=O)[nH]c(SC)n1`, for which the inhibition was -4.9% (inactive).

Take `CN1CCN(c2ccc(NC(=O)c3ccccc3)cc2)CC1`: the inhibition was 4.8% (inactive).

Regarding `COC(=O)CN(c1nc(C)c(Cl)c(OC)n1)S(=O)(=O)c1ccc(C)cc1`, the inhibition was 2.2% (inactive).

With `CCCN1C2CCCC1CC(NC(=O)c1cccc(OC)c1)C2` (stereo unspecified), the inhibition was 3.1% (inactive).

As to `COc1ccccc1C1CCN(C(=S)Nc2ccc(Br)cc2)CC1`, the inhibition was 1.5% (inactive).

For `Clc1ccc(-c2ncc3ccccn23)c(Cl)c1`, the inhibition was 2.1% (inactive).

Consider `CC(C)Cc1nnc(NC(=O)CCC(=O)Nc2ccc3cn[nH]c3c2)s1`, for which the inhibition is -2.6% (inactive).

In the case of `Cc1ccc2[nH]cc(CCNC(=O)C3CCCCC3)c2c1`, the inhibition is 3.7% (inactive).

Take `CCOCC(=O)NCc1ccc2c(c1)cc(C)n2C`: the inhibition is -1% (inactive).

For `Cc1onc(-c2ccccc2Cl)c1C(=O)NCCn1ccc2ccccc21`, the inhibition is 4.3% (inactive).

Take `O=C(O)c1cc(S(=O)(=O)NC2CCCc3ccccc32)ccc1O` (stereo unspecified): the inhibition was 1.4% (inactive).
